About 3,600 (1.2%) of roughly 310,000 compounds were called active. The sample holds actives, similar compounds and a random draw of the others, so the mix is not that of the screen.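 How the source made its calls: active means ratio plate-corrected score three or more library SD toward inhibition, starting fluorescence score within five deviations; inactive means the rest.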
The compounds below were run against Anoctamin-1 (Mus musculus) (UniProt Q8BHY3) (assay: TMEM16A chloride channel inhibitors, primary screen, cell-based, HTS (AID 588511;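 on normalized B-score (activity score, 25-100; higher = stronger inhibition): score derived from kinetic fluorescence span divided by baseline fluorescence per well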)). Settings: HEK293 TMEM16A/YFP iodide influx fluorescence, ionomycin; at 10 µM.
Anoctamin-1 (Mus musculus), sequence (Q8BHY3 whole entry, looked up): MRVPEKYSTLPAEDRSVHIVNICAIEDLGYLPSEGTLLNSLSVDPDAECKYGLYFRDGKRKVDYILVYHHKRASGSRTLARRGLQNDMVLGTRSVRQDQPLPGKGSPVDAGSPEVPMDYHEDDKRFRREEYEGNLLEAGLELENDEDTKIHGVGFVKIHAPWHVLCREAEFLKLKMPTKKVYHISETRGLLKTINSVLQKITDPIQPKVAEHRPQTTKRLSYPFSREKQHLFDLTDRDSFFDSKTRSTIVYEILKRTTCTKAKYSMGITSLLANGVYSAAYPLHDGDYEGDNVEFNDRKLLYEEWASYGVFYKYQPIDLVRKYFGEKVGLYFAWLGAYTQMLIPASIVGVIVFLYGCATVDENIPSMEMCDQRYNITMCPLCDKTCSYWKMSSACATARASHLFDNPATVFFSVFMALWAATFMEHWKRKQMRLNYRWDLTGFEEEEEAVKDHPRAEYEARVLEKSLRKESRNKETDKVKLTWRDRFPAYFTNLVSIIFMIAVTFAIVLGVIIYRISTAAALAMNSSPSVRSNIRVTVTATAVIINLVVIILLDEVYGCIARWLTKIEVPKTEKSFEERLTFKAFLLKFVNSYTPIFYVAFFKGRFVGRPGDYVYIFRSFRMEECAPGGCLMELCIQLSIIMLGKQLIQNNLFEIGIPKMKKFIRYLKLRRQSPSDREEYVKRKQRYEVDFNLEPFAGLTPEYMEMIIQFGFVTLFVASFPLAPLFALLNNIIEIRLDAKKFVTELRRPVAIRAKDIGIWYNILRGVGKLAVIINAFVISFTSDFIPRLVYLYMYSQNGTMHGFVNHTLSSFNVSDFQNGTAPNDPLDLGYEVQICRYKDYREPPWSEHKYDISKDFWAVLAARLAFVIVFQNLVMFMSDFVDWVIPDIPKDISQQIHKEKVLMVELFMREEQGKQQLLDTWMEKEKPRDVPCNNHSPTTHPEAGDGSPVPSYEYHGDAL

Question: For `COCCCN1C(=O)c2ccc(C(=O)OCC(=O)NCc3ccccc3OC)cc2C1=O`, which normalized B-score (activity score, 25-100; higher = stronger inhibition) is on record?
Answer: inactive

Question: With `Cc1cc(C=O)c(C)n1-c1ccc(NC2CCCCC2)c([N+](=O)[O-])c1` as the compound, how does the normalized B-score (activity score, 25-100; higher = stronger inhibition) read?
Answer: 100 (active)

Question: How did the normalized B-score (activity score, 25-100; higher = stronger inhibition) turn out when `Fc1cc(F)c2nc(Nc3nc4c(F)cccc4s3)sc2c1` was run?
Answer: 100 (active)

Question: Which normalized B-score (activity score, 25-100; higher = stronger inhibition) does the source give for `O=C(NCCCN1CCCC1=O)C(=O)NCC1OCCN1S(=O)(=O)c1ccc(Br)cc1` (stereo not drawn) here?
Answer: inactive

Question: How did the normalized B-score (activity score, 25-100; higher = stronger inhibition) turn out when `Cc1cc(/C=C2\SC(=O)N(C)C2=O)c(C)n1-c1cccc(C(=O)O)c1` was run?
Answer: inactive

Question: How did the normalized B-score (activity score, 25-100; higher = stronger inhibition) turn out when `CCCCCC(O)c1cccc(OCc2ccc3ccccc3n2)c1` (stereo not drawn) was run?
Answer: 100 (active)

Question: How did the normalized B-score (activity score, 25-100; higher = stronger inhibition) turn out when `CC(C)OCCCNc1ncnc2c1[nH]c1ccc(F)cc12` was run?
Answer: 100 (active)

Question: Which normalized B-score (activity score, 25-100; higher = stronger inhibition) does the source give for `CCCCCCCCCCOC(=O)Cn1c(COc2cccc(OC)c2)[n+](C)c2ccccc21` here?
Answer: inactive

Question: Which normalized B-score (activity score, 25-100; higher = stronger inhibition) does the source give for `COc1ccc(CCNC(=O)C(=O)NCC2OCCN2S(=O)(=O)c2ccc(F)cc2)cc1OC` (stereo not drawn) here?
Answer: inactive

Question: `O=C1CC(N2CCN(C(c3ccccc3)c3ccccc3)CC2)C(=O)N1` (stereo not drawn) was tested. Which normalized B-score (activity score, 25-100; higher = stronger inhibition) did it give?
Answer: inactive

Question: How did the normalized B-score (activity score, 25-100; higher = stronger inhibition) turn out when `CCn1c(=O)c(=O)n(CC)c2cc(S(=O)(=O)N3CCc4ccccc43)ccc21` was run?
Answer: inactive

Question: For `O=C1NC(c2ccccc2)=NC1(Nc1ccccn1)C(F)(F)F` (stereo not drawn), which normalized B-score (activity score, 25-100; higher = stronger inhibition) is on record?
Answer: inactive

Question: With `CN1OC(COC(=O)c2ccc(Cl)cc2)CC1c1ccccc1` (stereo not drawn) as the compound, how does the normalized B-score (activity score, 25-100; higher = stronger inhibition) read?
Answer: 100 (active)

Question: With `CSc1cccc(NC(=S)N(Cc2ccccc2)Cc2ccccn2)c1` as the compound, how does the normalized B-score (activity score, 25-100; higher = stronger inhibition) read?
Answer: inactive

Question: `S=C(Nc1ccc(Br)cc1)NC1CCN(Cc2ccccc2)CC1` was tested. Which normalized B-score (activity score, 25-100; higher = stronger inhibition) did it give?
Answer: 25 (active)

Question: How did the normalized B-score (activity score, 25-100; higher = stronger inhibition) turn out when `CCn1c(SCc2ccccc2)nc2c(c1=O)SCC2` was run?
Answer: inactive

Question: How did the normalized B-score (activity score, 25-100; higher = stronger inhibition) turn out when `COC(=O)CSc1nc2c(c(C3CC=CCC3)c1C#N)CCC2` (stereo not drawn) was run?
Answer: inactive

Question: Which normalized B-score (activity score, 25-100; higher = stronger inhibition) does the source give for `CCC(C)c1ccccc1NC(=O)CN(C)CC(=O)Nc1ccccc1SC` (stereo not drawn) here?
Answer: inactive

Question: Which normalized B-score (activity score, 25-100; higher = stronger inhibition) does the source give for `Cc1nn(CC(=O)Nc2ccc(F)cc2)c(=O)c2ccccc12` here?
Answer: inactive

Question: `CCC1SC2=NCCN2C1(O)c1ccc(Cl)cc1` (stereo not drawn) was tested. Which normalized B-score (activity score, 25-100; higher = stronger inhibition) did it give?
Answer: inactive

Question: Which normalized B-score (activity score, 25-100; higher = stronger inhibition) does the source give for `COc1cc(C(C(=O)NC2CCCC2)N(C(=O)c2ccco2)c2ccccc2C(C)=O)cc(OC)c1OC` (stereo not drawn) here?
Answer: inactive

Question: Which normalized B-score (activity score, 25-100; higher = stronger inhibition) does the source give for `O=C(OC1CCOC1=O)c1cccc(S(=O)(=O)Nc2ccc(F)cc2)c1` (stereo not drawn) here?
Answer: inactive

Question: Which normalized B-score (activity score, 25-100; higher = stronger inhibition) does the source give for `CN(C)c1cc(-c2ccc(F)cc2)oc(=O)c1Cl` here?
Answer: inactive

Question: `CSc1nc2ccc(S(=O)(=O)N3CCc4ccccc43)cc2s1` was tested. Which normalized B-score (activity score, 25-100; higher = stronger inhibition) did it give?
Answer: inactive

Question: How did the normalized B-score (activity score, 25-100; higher = stronger inhibition) turn out when `Cc1ccc(S(=O)(=O)c2ccc(Oc3ccccc3)cc2)cc1` was run?
Answer: 100 (active)

Question: With `CC12CCC(C(=O)N(c3cccc(Cl)c3)C1=O)C2(C)C` (stereo not drawn) as the compound, how does the normalized B-score (activity score, 25-100; higher = stronger inhibition) read?
Answer: inactive

Question: Which normalized B-score (activity score, 25-100; higher = stronger inhibition) does the source give for `O=C(CSc1nnnn1-c1ccc(O)cc1)c1ccc(F)cc1` here?
Answer: inactive

Question: How did the normalized B-score (activity score, 25-100; higher = stronger inhibition) turn out when `CSc1nnc2c(n1)OC(c1cn(C)c3ccccc13)N(C(C)=O)c1ccccc1-2` (stereo not drawn) was run?
Answer: inactive

Question: For `Cc1oc2c(F)c(F)c(F)c(F)c2c1S(=O)(=O)Nc1cccc(C(F)(F)F)c1`, which normalized B-score (activity score, 25-100; higher = stronger inhibition) is on record?
Answer: 100 (active)

Question: Which normalized B-score (activity score, 25-100; higher = stronger inhibition) does the source give for `c1ccc(-c2cc3c(NCC4COc5ccccc5O4)ncnc3s2)cc1` (stereo not drawn) here?
Answer: 100 (active)

Question: `CCn1c(=O)c(C(=O)NCc2ccc3c(c2)OCO3)c(O)c2ccccc21` was tested. Which normalized B-score (activity score, 25-100; higher = stronger inhibition) did it give?
Answer: inactive

Question: `O=C(Nc1ccccc1)c1ccc2c(c1)OCCCO2` was tested. Which normalized B-score (activity score, 25-100; higher = stronger inhibition) did it give?
Answer: inactive

Question: How did the normalized B-score (activity score, 25-100; higher = stronger inhibition) turn out when `Cn1c(CN2CCOCC2)nc2cc(NC(=O)c3ccc(Cl)cc3)ccc21` was run?
Answer: 100 (active)

Question: Which normalized B-score (activity score, 25-100; higher = stronger inhibition) does the source give for `Cc1nn(C)c(Oc2ccccc2)c1CCNS(=O)(=O)c1ccc(F)cc1` here?
Answer: inactive

Question: `COc1cc(CC(=O)NCc2cccs2)cc(OC)c1OC` was tested. Which normalized B-score (activity score, 25-100; higher = stronger inhibition) did it give?
Answer: inactive

Question: With `COCCn1c(Cc2cccn2C)nnc1SCC(=O)Nc1nccs1` as the compound, how does the normalized B-score (activity score, 25-100; higher = stronger inhibition) read?
Answer: inactive

Question: With `O=C(CC(Cc1ccccc1)C(=O)O)NCCc1ccc2c(c1)OCO2` (stereo not drawn) as the compound, how does the normalized B-score (activity score, 25-100; higher = stronger inhibition) read?
Answer: inactive

Question: With `O=C(CN1C(=O)/C(=C/c2ccccc2F)Sc2ccccc21)NCc1cccnc1` as the compound, how does the normalized B-score (activity score, 25-100; higher = stronger inhibition) read?
Answer: 100 (active)

Question: For `Cc1ccc(Nc2cc(=O)n(C3CCCCC3)c(=O)[nH]2)cc1C`, which normalized B-score (activity score, 25-100; higher = stronger inhibition) is on record?
Answer: inactive

Question: With `Cc1csc(NC(=S)Nc2cccc(Cl)c2)n1` as the compound, how does the normalized B-score (activity score, 25-100; higher = stronger inhibition) read?
Answer: inactive

Question: With `CCN(C(=O)Cc1nc(N)n[nH]1)C1(C(=O)Nc2ccccc2)CCCCC1` as the compound, how does the normalized B-score (activity score, 25-100; higher = stronger inhibition) read?
Answer: inactive

Question: `COCc1c(C(=O)N/N=C(\C)c2ccncc2)nnn1-c1nonc1N` was tested. Which normalized B-score (activity score, 25-100; higher = stronger inhibition) did it give?
Answer: inactive

Question: For `CC(Cc1cccs1)NC(=O)c1cccc(Cl)c1` (stereo not drawn), which normalized B-score (activity score, 25-100; higher = stronger inhibition) is on record?
Answer: inactive

Question: Which normalized B-score (activity score, 25-100; higher = stronger inhibition) does the source give for `CCc1cccc(NC(=O)COC(=O)C2CCN(c3ccc(C(F)(F)F)cn3)CC2)c1` here?
Answer: inactive

Question: How did the normalized B-score (activity score, 25-100; higher = stronger inhibition) turn out when `CN(C(=O)COC(=O)c1ccc(Br)o1)c1c(N)n(Cc2ccccc2)c(=O)[nH]c1=O` was run?
Answer: inactive

Question: Which normalized B-score (activity score, 25-100; higher = stronger inhibition) does the source give for `CC(C)(C)C1CCC(C(=O)Nc2cccnc2)CC1` (stereo not drawn) here?
Answer: inactive

Question: Which normalized B-score (activity score, 25-100; higher = stronger inhibition) does the source give for `OCC[C@H]1C[C@@H](O)[C@H](O)[C@@]2(OCCc3ccccc32)O1` here?
Answer: inactive

Question: `O=C(COc1cc(Cl)c(Cl)cc1Cl)NC(=O)NC1CCCC1` was tested. Which normalized B-score (activity score, 25-100; higher = stronger inhibition) did it give?
Answer: inactive

Question: With `OCC[C@H]1C[C@@H](O)[C@H](O)[C@]2(OCCCc3ccccc32)O1` as the compound, how does the normalized B-score (activity score, 25-100; higher = stronger inhibition) read?
Answer: inactive

Question: For `CCOc1cc(/C=C2/C(=N)N3OC(C)=CC3=NC2=O)ccc1OC`, which normalized B-score (activity score, 25-100; higher = stronger inhibition) is on record?
Answer: inactive

Question: Which normalized B-score (activity score, 25-100; higher = stronger inhibition) does the source give for `COc1cccc(OC)c1C(=O)N1CCN(Cc2cccnc2)CC1` here?
Answer: inactive

Question: For `CC(=O)N(c1ccc2oc(=O)sc2c1)S(=O)(=O)c1ccc(C)cc1`, which normalized B-score (activity score, 25-100; higher = stronger inhibition) is on record?
Answer: inactive

Question: Which normalized B-score (activity score, 25-100; higher = stronger inhibition) does the source give for `Cc1cccc2c1cnn2C(=O)CCC(=O)NC1CCCCC1` here?
Answer: inactive

Source: PubChem BioAssay AID588511 (Johns Hopkins Ion Channel Center, 2011)
